These results are taken from PubChem BioAssay (NCI).

Among the test systems are T-47D breast; BT-549 breast; MDA-MB-435 melanoma; MCF7 breast; HCC-2998 colon; KM12 colon; HCT-116 colon; SW-620 colon.
Common to all, as to test: NCI-60 one-dose screen, 48 h (100 = growth as untreated, 0 = no growth, -100 = all killed)
Settings in all cases: 10 µM unless noted

Values joined by “and” are separate entries in the source; they are usually repeats but may differ in a detail not shown here. Identical values can stand only once. About 83,000 compounds went through this panel and 20% of them were active in at least one assay; those are over-represented in the sample as a whole.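 Treatment: one concentration, 48 hours, 96-well format. Scoring: percent growth, with anything below 10 considered active.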 The source holds several records for some structures; these can differ, active in one and inactive in another. Active and inactive are the calls of the source.

Consider `CCN(CC)CCOc1ccc(/C=N/Nc2nc3c([nH]2)c(=O)n(C)c(=O)n3C)cc1`, for which the growth in the assay with T-47D breast was 89.7% (inactive) and 96.3% (inactive); in the assay on BT-549 breast it was 105% (inactive) and 96.1% (inactive); with MDA-MB-435 melanoma, 104% (inactive) and 105% (inactive); in the assay on MCF7 breast it was 81.5% (inactive) and 74.6% (inactive); in the assay with HCC-2998 colon it was 102% (inactive) and 111% (inactive); in the assay on KM12 colon it was 109% (inactive) and 106% (inactive).

For the compound `Cc1cc(O)c2c(c1)C(=O)c1cc(O)cc(O)c1C2=O`, the growth in the assay with T-47D breast was 65% (inactive) and 73.4% (inactive); in the assay with BT-549 breast it was 84.5% (inactive) and 88.1% (inactive); with MDA-MB-435 melanoma, 76.8% (inactive) and 83.6% (inactive); with MCF7 breast, 98.4% (inactive) and 95.1% (inactive); with HCT-116 colon, 92.9% (inactive) and 97.5% (inactive); in the assay with HCC-2998 colon it was 95% (inactive) and 108% (inactive). Further, in the assay on KM12 colon, the growth was 98.1% (inactive) and 91.9% (inactive).

Take `COc1cc(C(=O)N/N=C/c2ccc(N(C)C)cc2)cc(OC)c1OC`: the growth with BT-549 breast is -2.93% (active); in the assay with MDA-MB-435 melanoma, -11.9% (active); in the assay on SW-620 colon, 26.2% (inactive); in the assay with MCF7 breast, 18.3% (inactive); in the assay with HCT-116 colon, 10.1% (inactive); in the assay with HCC-2998 colon, 12% (inactive). The growth in the assay with KM12 colon was 17% (inactive).

Consider `Nc1ccc2[nH]c(-c3ccccc3)cc(=O)c2c1`, for which the growth in the assay with BT-549 breast was 81.2% (inactive); with MDA-MB-435 melanoma, -21.2% (active); in the assay with SW-620 colon, 57.6% (inactive); with MCF7 breast it was 51.7% (inactive); in the assay on HCT-116 colon, 81% (inactive); in the assay with HCC-2998 colon, 78.3% (inactive). Moreover, the growth with KM12 colon was 45.2% (inactive).

On to `CCC(=O)C(CC)c1cccc(OC)c1` (configuration not stated), for which the growth is 105% (inactive) in the assay with BT-549 breast; 101% (inactive) with MDA-MB-435 melanoma; 105% (inactive) in the assay on SW-620 colon; 104% (inactive) in the assay with MCF7 breast; 104% (inactive) in the assay on HCT-116 colon; 112% (inactive) in the assay with HCC-2998 colon. Also, the growth in the assay on KM12 colon was 111% (inactive).

Turning to `OC1CCC(Oc2cccc3cnc(Nc4ccc5nc[nH]c5c4)nc23)CC1` (configuration not stated), the growth in the assay with BT-549 breast was -19.5% (active) and 18.4% (inactive); in the assay with MDA-MB-435 melanoma it was 12.3% (inactive) and 58.4% (inactive); with SW-620 colon it was 5.88% (active) and 32.4% (inactive); in the assay with MCF7 breast it was 5.53% (active) and 17.9% (inactive); in the assay on HCT-116 colon, -6.99% (active) and 2.03% (active); in the assay with HCC-2998 colon, 8.35% (active) and 61.4% (inactive). The growth in the assay on KM12 colon was 1.29% (active) and 15.7% (inactive).

As for `COc1ccc2ccccc2c1/C=N/N1CCCCC1`, the growth is 102% (inactive) in the assay on BT-549 breast; 99.1% (inactive) with MDA-MB-435 melanoma; 103% (inactive) in the assay with SW-620 colon; 84% (inactive) in the assay with MCF7 breast; 102% (inactive) in the assay on HCT-116 colon; 108% (inactive) in the assay with KM12 colon.

As to `Nc1ccc2ccc(N)cc2c1`, the growth in the assay with T-47D breast is 87.7% (inactive); in the assay with BT-549 breast, 87.7% (inactive); in the assay with MDA-MB-435 melanoma, -33.6% (active); in the assay with MCF7 breast, 63.5% (inactive); with HCT-116 colon it was 82.6% (inactive); in the assay with HCC-2998 colon, 100% (inactive). For the same compound, the growth in the assay with KM12 colon is 67.1% (inactive).

In the case of `CCOC(=O)c1c(C)oc(C)c(C(=O)OCC)c1=O`, the growth was 79.4% (inactive) and 100% (inactive) with BT-549 breast; 111% (inactive) and 108% (inactive) in the assay with MDA-MB-435 melanoma; 104% (inactive) and 98.3% (inactive) in the assay with SW-620 colon; 97.7% (inactive) and 97.4% (inactive) in the assay on MCF7 breast; 97% (inactive) and 97.3% (inactive) with HCT-116 colon; 102% (inactive) with HCC-2998 colon. Moreover, the growth in the assay with KM12 colon is 114% (inactive) and 117% (inactive).

Consider `CC1(C)[C@@H](OC(=O)CCC(=O)O)CC[C@]2(C)[C@H]3C(=O)C=C4[C@@H]5C[C@@](C)(C(=O)O)CC[C@]5(C)CC[C@@]4(C)[C@]3(C)CC[C@@H]12`, for which the growth in the assay with T-47D breast was 90.6% (inactive) and 2.63% (active); with BT-549 breast it was 99.7% (inactive) and -32.4% (active); in the assay with MDA-MB-435 melanoma, 98.8% (inactive) and -47.7% (active); in the assay on MCF7 breast it was 91.2% (inactive) and 6.18% (active); in the assay on HCT-116 colon, 95.4% (inactive) and -58.8% (active); in the assay with KM12 colon, 97% (inactive) and -73.1% (active).

For the compound `CC(C(=O)O)n1cc(C#N)c(=O)[nH]c1=O` (configuration not stated), the growth in the assay with BT-549 breast was 99.4% (inactive); in the assay with MDA-MB-435 melanoma, 94.8% (inactive) and 106% (inactive); in the assay with SW-620 colon it was 101% (inactive) and 106% (inactive); in the assay on MCF7 breast, 101% (inactive) and 93% (inactive); with HCT-116 colon it was 105% (inactive); in the assay on HCC-2998 colon, 101% (inactive) and 104% (inactive). In addition, the growth in the assay with KM12 colon is 101% (inactive) and 107% (inactive).

For `CC(=O)C(/C=N/C(N)=O)=C(/C)O`, the growth with BT-549 breast was 101% (inactive); with MDA-MB-435 melanoma, 103% (inactive); in the assay on SW-620 colon, 105% (inactive); in the assay with MCF7 breast, 106% (inactive); in the assay with HCT-116 colon it was 105% (inactive); in the assay with HCC-2998 colon, 106% (inactive). Moreover, in the assay on KM12 colon, the growth is 111% (inactive).

For the compound `OCc1ccccn1`, the growth was 103% (inactive) in the assay on BT-549 breast; 103% (inactive) in the assay on MDA-MB-435 melanoma; 104% (inactive) in the assay with SW-620 colon; 95.3% (inactive) with MCF7 breast; 104% (inactive) in the assay on HCT-116 colon; 110% (inactive) in the assay with KM12 colon.

For the compound `O=C1c2c(O)cc(O)cc2OC(c2ccc(O)c(O)c2)C1O` (configuration not stated), the growth was 103% (inactive) with T-47D breast; 111% (inactive) in the assay with MDA-MB-435 melanoma; 104% (inactive) in the assay with SW-620 colon; 102% (inactive) with MCF7 breast; 114% (inactive) with KM12 colon.
